# Screening results deposited in PubChem by University of Kansas High Throughput Screening Laboratory.
# The entries come from a sample that favours hits as a whole.
# mHTT-CaM PPI inh – mutant huntingtin-calmodulin interaction inhibitors – biochemical, AlphaScreen, primary screen; AlphaScreen His-mHTT/GST-CaM binding, luminescence; inhibition, % at 15 µM; 190,000 compounds, 3.6% hits
# Pf apPOL inh – Pf-apPOL inhibitors, biochemical, fluorescence; Plasmodium falciparum apicoplast DNA polymerase (apPOL); Recombinant Pf-apPOL, molecular beacon fluorescence, 1.5 h; inhibition, % at 10 µM; 210,000 compounds, 0.25% hits; AID 1794808, 2022
# Numbers stand for hits; i = inactive; nt = no result given. Cut-off read from the data, not from the text of the source: active = inhibition above about 50%; inactive = the rest.
SMILES,mHTT-CaM PPI inh,Pf apPOL inh
CC1=CC(=NS(=O)(=O)c2ccc([N+](=O)[O-])cc2)C=C(C)C1=O,67.0,i
COc1ccc(CCNC(=O)CCN2N=C(c3ccccc3)CCC2=O)cc1OC,i,i
O=C1C(=Cc2ccc3ccccc3n2)Oc2cc(O)ccc21,i,i
Cc1cccc(N2CCN(C(=O)C3c4ccccc4CCN3C(=O)C3CC3)CC2)c1C (stereo unspecified),i,i
CSc1ccccc1N1C(=O)C2CC(C)=C(C)CC2C1=O (stereo unspecified),i,i
Cc1cccc(N=C2C(=O)Nc3ccc(Br)cc32)c1C,66.0,i
O=C(C1CCCN(Cc2cccc(Br)c2)C1)N1CCCCC1 (stereo unspecified),i,i
O=C(Nc1ccc2nn(-c3ccccc3)nc2c1)c1ccc(Cl)c([N+](=O)[O-])c1,i,i
S=c1[nH]nc(-c2ccncc2)n1N=Cc1cccnc1,nt,i
C(=Nc1c(-c2ccccc2)nc2n1CCS2)c1ccccc1,59.0,i
COc1ccccc1CNC(=O)C1CCc2sc(C(=O)N3CCOCC3)cc2C1 (stereo unspecified),i,i
Fc1ccc(CN2CCc3nc(N4CCN(c5ncccn5)CC4)ncc3C2)cc1,100,i
Cc1ccc(C)c(NC(=O)CN2C(=O)C3CCCN3C(=O)c3ccc(F)cc32)c1 (stereo unspecified),i,i
CC(C)C(=O)Nc1ccc2oc(-c3ccccc3F)nc2c1,i,i
COc1cccc(/C=C2/N=C(c3ccc(C(C)(C)C)cc3)OC2=O)c1OC,i,i
COc1cccc(C2CC(c3cc(C)ccc3C)=NN2C(=O)CN2CCOCC2)c1 (stereo unspecified),i,i
O=[N+]([O-])c1ccc(C2Nc3c(cccc3[N+](=O)[O-])C3C=CCC32)cc1 (stereo unspecified),i,i
CC1CCN(CC(=O)N2N=C(c3ccc(F)cc3)CC2c2cccn2C)CC1 (stereo unspecified),52,i
CC1(C)Cc2c(sc3nc(Nc4ccccc4)n(N)c(=O)c23)CO1,53,i
CC(C)CCNC(=O)C1(O)c2cc(Br)ccc2NC(=O)N1c1ccccc1 (stereo unspecified),i,i
CN(C)CCCN1c2ccccc2Sc2ccc(Cl)cc21,nt,i
CCCCCCN1C[C@H](n2cc(C3CC3)nn2)[C@@H](O)C[C@@H]1c1ccc(Cl)cc1,100,i
CCn1ccc2sc(C)c(C(=O)N3CCN(c4ccc(F)cc4)CC3)c2c1=O,54.9,i
CC1=NN(c2cccc(Cl)c2)C(=O)/C1=C/c1ccc(-c2ccc(C(=O)O)c(Cl)c2)o1,52,i
CCOc1ccc(N2CCN(C(=O)c3ccc(C(F)(F)F)cc3)C(C)C2=O)cc1 (stereo unspecified),i,i
SMILES,mHTT-CaM PPI inh,Pf apPOL inh
Cc1ccc(NC(=O)CSc2nc3n(n2)C(=O)C(=O)N3)cc1,i,93.6
N#CC1=C(N)OC2=C(CCCC2)C1c1ccc(F)cc1 (stereo unspecified),i,i
CC(=O)Nc1ccccc1-c1ccccc1NC(C)=O,i,i
Cc1ccc(CN2CCC(C(=O)N(CCc3ccccc3)Cc3ccccc3)CC2)o1,58,i
COc1ccc(-c2nnc(SCC(=O)c3ccc(F)cc3)n2-c2ccccc2)cc1,i,i
Cc1ccc(OCc2nc3c4c5c(sc4ncn3n2)C(C)(C)NC(C)(C)C5)cc1,i,i
CCN(CC)C(=O)CC[C@H]1CC[C@]2(CCCN(Cc3ccc(Br)cc3)C2)O1,i,i
c1cc2c(cc1C13CC4CC(CC(C4)C1)C3)c1c3n2CCNC3CCC1 (stereo unspecified),100,nt
COc1ccc(CNC(=O)CN2CCN(C(=O)Nc3ccc(F)cc3)CC2=O)cc1,i,i
CCn1cc2c3c(cccc31)CN(C(=O)Nc1ccc(OC)c(Cl)c1)CC2,i,i
O=C(Nc1ccccc1Cl)N(Cc1ccsc1)CC(F)(F)F,i,i
N#Cc1cccc(S(=O)(=O)N2CCc3c(nc4cc(-c5ccccc5)[nH]n4c3=O)C2)c1,i,i
Cc1nc(C2CCN(C(=O)c3cccc(OC(F)(F)F)c3)CC2)n[nH]1,i,i
Cc1ccc(CC(=O)N2CCC(c3cc4n(n3)CCCNC4=O)CC2)cc1,i,i
CCN1CCn2cc(C(=O)N3CCN(c4cccc(Cl)c4)CC3)nc2C1,53,i
CCc1cc(-c2n[nH]c(C)c2-c2ccccc2)c(O)cc1O,69,i
Cc1ccc(CCNC(=O)C2CCCN(S(=O)(=O)N3CCCC3)C2)cc1 (stereo unspecified),i,i
O=C1CC(c2ccccc2)CC2=C1C(c1cccc(C(F)(F)F)c1)Nc1ccccc1N2 (stereo unspecified),61.0,i
COc1cccc2cc(C(=O)Nc3nc(C)cs3)oc12,i,i
Cc1cccc(NC(=O)COc2ccc(Br)cc2)n1,i,i
